# Screening results as filed in PubChem BioAssay.
# Hits are enriched below; roughly 19% of the tested compounds scored in any of these assays.
# HT1080 IDH1KD tx = qHTS for induction of synthetic lethality in tumor cells producing 2HG: qHTS for the HT-1080-IDH1KD cell line; HT-1080 IDH1 knockdown viability, ATP luminescence, 48 h; Potency, µM (doses to about 46.1 µM), for the others: at the highest dose activity, negative = toxicity, actives largely listed as cytotoxic; 2% of 360,000 active; AID 686971, 2013;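 also: potency is read from the fitted curve at half-maximal effect; 0% = DMSO wells and -100% = cell-free medium wells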
#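 Cytotoxicity counter-line: IDH1KD HT-1080, 48 h, CellTiter-Glo. Curves classed by r2, magnitude and activity.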
# IL-1B inflam inh = qHTS for Inhibitors of Inflammasome Signaling: IL-1-beta AlphaLISA Primary Screen; activity change, % at 57.5 µM; 4.7% of 360,000 active; THP-1 LPS/ATP IL-1B secretion, AlphaLISA, 16 h; active compounds read low; in the data active = activity change below about -50%; inconclusive = mostly about -30% to -49%
#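 Secreted IL-1B measured by AlphaLISA bead assay after 16 h compound exposure of THP-1 cells; compounds (final up to 57.5 uM) added 1 h before LPS (250 ng/mL) and ATP (1.25 mM) stimulation; lower signal means less secretion.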
# HT1080NT lethal = qHTS for induction of synthetic lethality in tumor cells producing 2HG: qHTS for the HT-1080-NT fibrosarcoma cell line; HT-1080-NT fibrosarcoma viability, CellTiter-Glo ATP luminescence, 48 h; Potency, µM (doses to about 46.1 µM), for the others: at the highest dose activity, negative = less viability, most hits filed as cytotoxic; 1.6% of 360,000 active;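 also: NT is the 2HG producing partner of a matched IDH1 knockdown line; potency is read from the fitted curve at half-maximal effect; 0% = DMSO-treated cells and -100% = media-only wells without cells; nearly all actives have a fitted effect of over 55% in size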
#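 750 cells/well, RPMI + 5% FBS; 2 h settle, compound pin-transfer, 48 h at 37 degrees C. CellTiter-Glo 10 min RT, luminescence. Normalized to DMSO and media-only wells.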
# DT40 TDP1 no CPT = qHTS for Inhibitors of human tyrosyl-DNA phosphodiesterase 1 (TDP1): qHTS in cells in absence of CPT; DT40 Tdp1-/- hTDP1 cells, no CPT, ATP luminescence, 48 h; Potency, µM (titrated, usually from 46.2 µM), without a hit: top-dose activity change, negative = growth inhibition, usual class: inhibitors; 15% of 420,000 active; AID 686978, 2013; also: potency is read from the fitted curve at half-maximal effect; nearly all actives have a fitted effect of over 55% in size
#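 Readout: luminescence from CellTiter-Glo after 30 min in the dark at RT. Cells: DT40 Tdp1-/- with stable hTDP1, 400/well. Exposure: compounds alone, ≥48 hr, 37 °C.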
# DT40 TDP1 CPT = qHTS for Inhibitors of human tyrosyl-DNA phosphodiesterase 1 (TDP1): qHTS in cells in presence of CPT | 12% of 420,000 active | Potency, µM (highest dose often 46.2 µM), inactives show at the highest dose activity change, negative = growth inhibition, hits mostly inhibitors | chicken DT40 Tdp1-/-;hTDP1 cells + 20 nM CPT, ATP luminescence, 48 h | AID 686979, 2013; also: potency is read from the fitted curve at half-maximal effect; nearly all actives have a fitted effect of over 55% in size
#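 Chicken DT40 Tdp1-/- cells stably complemented with human TDP1 were seeded at 400 cells/well in medium containing 20 nM camptothecin, exposed to pin-transferred compounds, and grown at 37 °C for at least 48 hr. Viability was read as ATP luminescence.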
# * hit, by the source's call; ? = inconclusive; · = not tested or not shown; [ ] = dose if it differs, or a comment. Unless noted, calls follow the shape of the dose curve; as a rule, active = well fitted curve in the direction sought with a large enough effect; inconclusive = small, poorly fitted or top-dose-only effect, or another doubt; inactive = no such curve, though single readings can be large; an effect the other way counts as inactive or inconclusive. Unless noted, % is scaled to controls: 0 for no effect and ±100 for the full control effect.
SMILES,HT1080 IDH1KD tx,IL-1B inflam inh,HT1080NT lethal,DT40 TDP1 no CPT,DT40 TDP1 CPT
C[C@@H]1CC=C[C@@H]2[C@H]1C(=O)N(Cc1ccccc1)[C@H]2c1ccccc1Br,?,-16,?,16µM*,18µM*
CCOC(=O)c1sc2nc(SCC(=O)N(CC)CC)n(CCCN3CCCC3=O)c(=O)c2c1C,-11%,?,-2%,-12%,18µM*
COc1ccc(N2C(=O)CSC2c2ccc3c(c2)OCO3)cc1 (stereo unspecified),-7%,10,-1%,-8%,2%
COc1ccc(NC(=O)CC2C(=O)N(c3ccccc3)C(=O)N2Cc2ccco2)cc1 (stereo unspecified),12%,-8,10%,3%,5%
CCN(CC)CCNC(=O)Cc1nn(Cc2ccccc2)c(=O)c2ccccc12,-9%,-9,1%,1%,11%
O=C(O)C1C2C=CC3(CN(Cc4ccccn4)C(=O)C13)O2 (stereo unspecified),18%,-1,11%,-2%,-2%
CCN(CC)Cc1ccc(NC(=O)c2sc3cc(Cl)ccc3c2Cl)cc1,23µM*,·,7.3µM*,16µM*,?
N#Cc1ccc(NC(=O)Nc2ccc(Cl)cc2)cc1,?,-110*,15µM*,3.7µM*,2.9µM*
CC(C)C(NC(=O)c1ccco1)C(=O)NC1CCCCCC1 (stereo unspecified),1%,25,-5%,-2%,-6%
CC(C)(C)C1CCc2c(sc3nc(SCC(=O)O)nc(N)c23)C1 (stereo unspecified),?,0,?,-5%,3%
COc1ccc(NC(=O)COC(=O)C2CCCN2C(=O)OC(C)(C)C)cc1Cl (stereo unspecified),5%,?,7%,8%,-2%
Cc1ccc(O)c(NC(=O)C2CCCN2C(=O)OCc2ccccc2)c1 (stereo unspecified),-1%,13,-15%,-2%,-4%
Cc1ccc(-c2cc(-c3ccccc3O)nc(N/N=C/c3cccnc3)n2)cc1,-3%,6,?,12µM*,16µM*
Cc1oc(-c2ccc(Cl)cc2)nc1CS(=O)CC(=O)N1CCN(c2cccc(C(F)(F)F)c2)CC1 (stereo unspecified),·,·,·,21µM*,15µM*
O=C(COc1ccccc1[N+](=O)[O-])Nc1ccc2oc(=O)ccc2c1,1%,-13,17%,2%,-12%
C[C@@H]1CNC(=O)c2c(C(=O)N[C@@H](Cc3c[nH]c4ccccc34)C(=O)OC(C)(C)C)ncn21,-11%,48,-9%,?,?
C[C@H](CO)N1C[C@H](C)[C@@H](CN(C)Cc2ccccc2)Oc2ccc(NC(=O)CCCCCC(=O)Nc3ccccc3N)cc2C1=O,-2%,38,-9%,?,?
Cc1ccccc1NS(=O)(=O)c1cc(C(=O)Nc2cccc([N+](=O)[O-])c2)ccc1C,21µM*,?,?,?,?
CN1C[C@@H]2[C@@H]3C(=O)N(C)C(=O)[C@@H]3[C@](C)(C1=O)N2C(=O)c1ccccc1,20%,28,?,-2%,20%
CCN(CC)CCN(C(=O)c1cccc(N2C(=O)CCC2=O)c1)c1nc2cc3c(cc2s1)OCO3,-4%,?,-6%,1%,22%
CCOC(=O)C1=CCN(S(=O)(=O)c2ccc(C)cc2)C1c1cccc(Br)c1 (stereo unspecified),?,-18,-26%,?,16µM*
C/C(=N\NC(=O)C(=O)Nc1ccc(C)cc1)c1ccncc1,10%,18,2%,9.2µM*,?
COCC(C)n1c(C)cc(C(=O)CSc2nnc(-c3ccco3)o2)c1C (stereo unspecified),-20%,-17,-7%,?,?
Cc1cc(C)c(C#N)c(SCCS(=O)(=O)c2ccc(C(C)(C)C)cc2)n1,-22%,-19,2%,21µM*,13µM*
CC(=O)N[C@@H]1[C@@H](O)[C@@H]2OC(c3ccccc3)OC[C@H]2O[C@@H]1N=[N+]=[N-] (stereo partly specified),10%,8,12%,2%,0%
SMILES,HT1080 IDH1KD tx,IL-1B inflam inh,HT1080NT lethal,DT40 TDP1 no CPT,DT40 TDP1 CPT
COc1ccc(/C=C/C(=O)C2(O)CCCCC2)cc1,?,-92*,-6%,?,?
CCCCn1nnnc1C(c1cc2ccccc2o1)N(C)CCc1ccccc1 (stereo unspecified),-22%,25,-20%,21µM*,?
COc1ccccc1N1CCN(C(=O)CSc2nc3ccccc3nc2N2CCC(C)CC2)CC1,-3%,?,-8%,23µM*,21µM*
COC(=O)c1scc(-c2ccc(C)cc2)c1S(=O)(=O)Nc1cc(OC)c(OC)c(OC)c1,·,·,·,?,21µM*
Cc1ccccc1OCCn1c(S(=O)(=O)O)nc2c(N)ncnc21,13%,16,16%,-2%,-1%
CCC(CC)C(=O)Nc1c(C(=O)N2CCN(c3ccccc3F)CC2)oc2ccccc12,·,·,·,10µM*,15µM*
CC(OC(=O)c1ccco1)C(=O)NCc1ccc2c(c1)OCO2 (stereo unspecified),3%,-12,-6%,4%,0%
O=C(Nc1ccc2nc(SCC(=O)N3CCc4ccccc43)sc2c1)c1ccc(Cl)cc1,·,·,·,12µM*,9.2µM*
Cc1ccc(Cl)cc1N1CCN(CCCNC(=O)c2ccc3nc(N4CCCCC4)sc3c2)CC1,·,·,·,12µM*,21µM*
CCOc1ccc(NC(=S)Nc2ccccc2C2(C)CC2)cc1,-20%,?,3%,8.2µM*,?
O=C(NCc1nc2ccccc2[nH]1)C1=C[C@@H](c2ccccc2)C[C@@H](OCCCCO)O1,-2%,2,-15%,?,10%
CCOC(=O)c1c(NC(=O)/C=C/C(=O)O)sc(C)c1-c1ccc(C)c(C)c1,?,-95*,?,?,?
O=c1c2ccccc2nc(N2CCN(c3cccc(Cl)c3)CC2)n1-c1ccccc1,·,·,·,2.9µM*,3.7µM*
Cc1ccc(S(=O)(=O)N2CCOCC2)cc1NCC(=O)Nc1ccc(OC(F)(F)F)cc1,6%,22,16%,-11%,?
CC(=O)Nc1sc(C)c(C)c1C(=O)OC(C)C,1%,41,3%,?,?
O=C(NC1CCCCC1)c1cc(-c2cccs2)on1,4%,-9,5%,-3%,37%
CCOC(=O)c1ccc(N2C(=O)C(O)=C(C(C)=O)C2c2ccccn2)cc1 (stereo unspecified),4%,13,6%,0%,0%
CCN(CC)C(=O)c1ccc2c(=O)n(CCOC)c(=S)[nH]c2c1,-2%,16,0%,?,?
